Compound activity as filed in PubChem BioAssay.
Integrin act MD – activators of alpha7 integrin expression for muscular dystrophy | Potency, µM (highest dose often 38.3 µM), for the others: at the top dose activation, usual class: activators | 0.064% of 350,000 active | AID 624291 | alpha7betagal myoblasts, beta-gal FDG fluorescence, 48 h;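 note: potency is the fitted concentration of half-maximal effect; 100% = response of the positive control SU9516; nearly all actives have a fitted effect of over 60% in size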
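Alpha7betagal+/- myoblasts (passage 13) were plated 16-24 hr, then exposed to compounds (1:260 dilution of DMSO stock) for 48 hours at 37C. After MPER lysis, β-galactosidase reporter activity was read as FDG fluorescence (ex 480/em 540) after 30 minutes.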
IL2 activator – activates IL-2 in a cell-based reporter assay | IL-2 activation reporter assay, cell-based qHTS; stimulated with anti-CD3/CD4/CD28 beads; in transgenic mouse T cells | activation, % (series mostly up to about 46 µM) | 0.065% of 360,000 active; in the data active = activation above about 50%; inconclusive = mostly about 30% to 49%; note: 0% is about no effect
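Unstimulated transgenic mouse T cells preincubated 60 min with compound, then stimulated with anti-CD3/anti-CD4-coated beads plus anti-CD28 for 18 h at 37 degrees C. IL-2 response read as EGFP and DsRed fluorescence by plate cytometry.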
Nrf2 activator – activators of Nrf2 (ARE) signaling; AREc32 ARE-luciferase reporter (MCF7-derived line), luminescence, 24 h; Potency, µM (highest dose often 46.1 µM), without a hit: top-dose activation, hits mostly activators; 0.31% of 410,000 active; note: potency is the fitted concentration of half-maximal effect; % of control where 0% means no effect; nearly all actives have a fitted effect of over 65% in size
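Quantitative high-throughput format: AREc32 reporter cells, 1000 per well, received compound by pin transfer and were incubated 24 hr at 37 deg C, 5% CO2, before Steady-Glo luminescence detection.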
ALOX12 inh – ALOX12 (human) lipoxygenase inhibition; purified 12hLO, xylenol orange hydroperoxide absorbance; AID 1671190; Potency, µM (highest dose often 108 µM), inactives show at the highest dose activity change, negative = inhibition, usual class: inhibitors; 1.1% of 580,000 active; note: potency is the fitted concentration of half-maximal effect; % is set by controls: 0 for no effect and ±100 for the full control effect
Target sequence (P18054 whole entry, looked up): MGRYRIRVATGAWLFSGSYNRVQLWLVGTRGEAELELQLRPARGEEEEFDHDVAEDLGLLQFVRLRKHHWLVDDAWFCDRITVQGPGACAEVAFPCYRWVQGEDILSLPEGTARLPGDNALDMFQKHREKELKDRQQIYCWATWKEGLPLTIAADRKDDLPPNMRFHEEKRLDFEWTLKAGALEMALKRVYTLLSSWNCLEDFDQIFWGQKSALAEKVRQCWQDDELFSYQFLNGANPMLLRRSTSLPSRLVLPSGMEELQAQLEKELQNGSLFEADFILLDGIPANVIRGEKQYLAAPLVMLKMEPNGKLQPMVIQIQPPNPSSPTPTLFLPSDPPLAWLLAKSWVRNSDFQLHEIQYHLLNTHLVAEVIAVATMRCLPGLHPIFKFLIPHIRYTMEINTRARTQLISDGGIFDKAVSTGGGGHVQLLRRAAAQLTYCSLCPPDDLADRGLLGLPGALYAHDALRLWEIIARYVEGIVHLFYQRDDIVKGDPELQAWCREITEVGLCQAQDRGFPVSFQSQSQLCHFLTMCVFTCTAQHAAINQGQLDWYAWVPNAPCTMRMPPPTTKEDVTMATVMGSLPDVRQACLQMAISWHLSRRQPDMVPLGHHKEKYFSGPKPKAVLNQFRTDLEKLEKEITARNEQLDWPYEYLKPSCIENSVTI
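Hydroperoxide product was detected by ferrous iron/xylenol orange as the 573 to 405 nm absorbance ratio. Arachidonic acid at 40 uM (final) was turned over for 30 min at room temperature by 150 nM human 12hLO, pH 7.0 Hepes buffer, after 15 min compound preincubation.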
uPA surface inh – cell surface uPA generation inhibition; cell surface uPA generation assay, qHTS; Potency, µM (series often up to 38.3 µM), for the others: at the top dose activity change, negative = inhibition, actives largely listed as inhibitors; 0.31% of 330,000 active; active = well fitted inhibition curve with a large enough effect; inconclusive = small, poorly fitted or top-dose-only effect; inactive = no such curve, though single readings can be large or run the other way; tested in mouse RAW 264.7 cells; note: potency is the fitted concentration of half-maximal effect; % is set by controls: 0 for no effect and ±100 for the full control effect; nearly all actives have a fitted effect of over 55% in size
Starred values were filed as active, the others as inactive; ! = not active in a repeat; [ ] = another dose, or the depositor's remark. The list is not random: actives were taken first. Their share in the collection is about 1.5%. Unless noted, calls come from the whole dose curve; as a rule, active = well fitted curve in the direction sought with a large enough effect; inconclusive = small, poorly fitted or top-dose-only effect, or another doubt; inactive = no such curve, though single readings can be large; an effect the other way counts as inactive or inconclusive.

How did COC(=O)c1sccc1NC(=O)c1ccccc1C(=O)O do in these assays?
Integrin act MD: -18%; IL2 activator: 2; Nrf2 activator: -1%; ALOX12 inh: 18%; uPA surface inh: 0%

How did COC(=O)[C@@H]1Cc2ncn(Cc3ccc(Cl)cc3)c2CN1Cc1cccc(C#N)c1 do in these assays?
ALOX12 inh: 33%[176 µM]

Results for Cc1cc(C)nc(NC(=O)/C=C/c2ccccc2Cl)c1 ?
Integrin act MD: -23%; IL2 activator: 2; Nrf2 activator: inconclusive; ALOX12 inh: inconclusive; uPA surface inh: -2%

How did Clc1ccc2c(NCc3cccs3)ncnc2c1 do in these assays?
Integrin act MD: -16%; IL2 activator: -3; Nrf2 activator: 0%; ALOX12 inh: 0%; uPA surface inh: -20%

How did CCN(CC(=O)NCc1cccs1)C(=O)CCC(=O)c1ccc(C)cc1 do in these assays?
Integrin act MD: 1%; IL2 activator: -2; Nrf2 activator: 0%; ALOX12 inh: 28µM*; uPA surface inh: -1%

Results for COc1ccc(Cc2c(-c3ccc(C)cc3)nc3ccc(Cl)cn23)c(C)c1 ?
IL2 activator: 0; Nrf2 activator: 0%; ALOX12 inh: 40µM*

Results for Cc1nnc2c(Nc3cccc(O)c3)nc3ccccc3n12 ?
Nrf2 activator: 3.2µM*; ALOX12 inh: -6%

What do the screens show for `Nc1nccnc1C(=O)NCc1ccc2c(c1)OCCO2`?
ALOX12 inh: -1%

How did CC(C)CN(/C=N/c1sc2c(c1C#N)CCCCC2)CC(C)C do in these assays?
Integrin act MD: -7%; IL2 activator: -3; Nrf2 activator: 0%; ALOX12 inh: 21%[57.4 µM]; uPA surface inh: 6%

What do the screens show for `O=c1cccc2n1Cc1cc3ccccc3nc1-2`?
Integrin act MD: 5%; IL2 activator: -1; Nrf2 activator: 11%; ALOX12 inh: inconclusive; uPA surface inh: 7.9µM*

What do the screens show for `Cc1cc(N2CCCCC2)nc2ccc(NC(=O)c3ccc(F)cc3)cc12`?
Nrf2 activator: -1%; ALOX12 inh: inconclusive

Results for COc1ccc(/C=C/C(=O)NC(=S)NCC2CCCO2)cc1 (configuration not stated) ?
Integrin act MD: -28%; IL2 activator: 0; Nrf2 activator: 10%; ALOX12 inh: -30%; uPA surface inh: 0%

Results for Fc1ccc(/C=N/Nc2ccc(Cl)c(Cl)c2)cc1 ?
ALOX12 inh: 2.2µM*

Results for Cc1cc(C)cc(OCCn2cnc3c2c(=O)n(C)c(=O)n3C)c1 ?
ALOX12 inh: 12%

Results for CCOC(=O)c1ccc(NC(=O)c2c(NCc3cccc(OC)c3OC)sc3c2CCC3)cc1 ?
Nrf2 activator: 16%; ALOX12 inh: -20%

Results for CC(=O)Nc1nc(-c2ccc3ccccc3c2)cs1 ?
Integrin act MD: inconclusive; IL2 activator: -8; Nrf2 activator: 5%; ALOX12 inh: 3%; uPA surface inh: -5%

How did CCn1nc(C)c(CCC(=O)NC2CCCc3c2[nH]c2c(Cl)cccc32)c1C (configuration not stated) do in these assays?
ALOX12 inh: 31%

What do the screens show for `Cc1sc2nc[nH]c(=S)c2c1-c1ccccc1`?
Integrin act MD: 0%; IL2 activator: 0; Nrf2 activator: 2%; ALOX12 inh: 32µM*; uPA surface inh: 3%

How did C=CCn1c(SCc2coc(-c3cccc(F)c3)n2)nnc1C1CCS(=O)(=O)C1 (configuration not stated) do in these assays?
ALOX12 inh: 31%

How did Cc1cc2c(c(=O)n(-c3ccccc3)c(=O)n2CC(=O)Nc2cccc(C#N)c2)n1C do in these assays?
ALOX12 inh: 23%

Results for Cc1ccc2nc(-c3ccco3)cc(C(=O)O)c2c1 ?
ALOX12 inh: 7.9µM*!

What do the screens show for `COc1ccc(NS(=O)(=O)c2cc(NC(=O)[C@@H](NC(=O)c3ccccc3)C(C)C)ccc2C)cc1`?
Integrin act MD: -15%; IL2 activator: -4; Nrf2 activator: 3%; ALOX12 inh: 1%; uPA surface inh: 13µM*
